The target in test [1] is T1, Aspartate--tRNA(Asp/Asn) ligase (Mycobacterium tuberculosis (strain ATCC 25618 / H37Rv)) (UniProt P9WFW3). Note: in the data most compounds retested in dose-response had high values.
T1 sequence (whole entry): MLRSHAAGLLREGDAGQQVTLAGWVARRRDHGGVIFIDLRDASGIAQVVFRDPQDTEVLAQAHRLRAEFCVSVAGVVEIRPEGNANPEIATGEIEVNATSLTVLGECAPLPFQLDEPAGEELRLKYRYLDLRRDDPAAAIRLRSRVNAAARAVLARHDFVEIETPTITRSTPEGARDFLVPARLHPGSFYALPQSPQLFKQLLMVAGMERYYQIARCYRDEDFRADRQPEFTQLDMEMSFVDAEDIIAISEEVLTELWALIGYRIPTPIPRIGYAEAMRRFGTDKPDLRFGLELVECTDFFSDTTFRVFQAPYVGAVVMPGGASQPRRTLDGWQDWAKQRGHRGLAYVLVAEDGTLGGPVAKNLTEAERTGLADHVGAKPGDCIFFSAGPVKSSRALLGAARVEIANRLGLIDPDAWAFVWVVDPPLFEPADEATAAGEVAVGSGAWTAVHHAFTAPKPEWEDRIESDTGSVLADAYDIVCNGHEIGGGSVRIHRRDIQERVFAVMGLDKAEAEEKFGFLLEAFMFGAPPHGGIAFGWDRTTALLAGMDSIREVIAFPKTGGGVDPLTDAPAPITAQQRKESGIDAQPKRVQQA
In words: Assay for Asp RNA synthetase-1 from Mycobacterium tuberculosis. It is filed as functional. On the set-up: scale not given: direction of the effect not stated beside the values. To be noted: 30 µM.

The target of test [2] is Shiga toxin 2 (Escherichia coli O157:H7) (UniProt P09385+P09386). In words: E. coli 0.157:H7 Shiga Toxin SOP - stx2 screening assay. It is filed as functional. On the set-up: scale not given: direction of the effect not stated beside the values. The note with it: 30 µM.

Each structure is given as a SMILES string.

With `Cc1nc(CN(C)C2CCN(Cc3ccno3)C2)no1` (stereo unspecified), the Percent Effect in test [1] was -4.76%; in test [2], -31.6%.

Turning to `c1ccc(-n2ncc(CNC3CCc4ncnn4C3)n2)cc1` (stereo unspecified), the figures for the Percent Effect in test [1] and in test [2] were 1.39% and -16.9%, respectively.

For `Cc1cc(NC(=O)CN2CCCC2c2noc(C(C)C)n2)n(C)n1` (stereo unspecified), the Percent Effect in test [1] was -2.48%; in test [2], 5.27%.

`CC(C)n1ccnc1CN1CCCN(C(=O)c2nccnc2N)CC1`: the Percent Effect was -6.9% in test [1] and -13.7% in test [2].

On to `CC(C)c1nn(C)c(N2CCOCC2)c1CNC(C)c1cccs1` (stereo unspecified), for which the values for the Percent Effect in test [1] and in test [2] were -0.59% and 33.2%, respectively.

`Cc1ccc(N2CCCC(NCc3cscn3)C2)nn1` (stereo unspecified): the figures for the Percent Effect in test [1] and in test [2] were 10.3% and 15.1%, respectively.

With `CC(C)(C)n1cc(C(=O)N2CCCN(Cc3cccs3)CC2)cn1`, the Percent Effect in test [1] was -0.0333%; in test [2], 35.3%.

Turning to `COCC(=O)N1CCCC1c1ccnc(Nc2cnccn2)n1` (stereo unspecified), the Percent Effect is 0.0744% in test [1] and 1.15% in test [2].

Take `CCC(OC)C(=O)N1CCc2nc(NC)nc(C(=O)N3CCCC3)c2C1` (stereo unspecified): the Percent Effect in test [1] is 1.34%; in test [2], -1.38%.

For `COc1ccccc1OCC(=O)NS(=O)(=O)c1ccc(Br)s1`, the Percent Effect in test [1] is 2.43%; in test [2] it was -0.0881%.

Turning to `O=C(NCc1nnc2n1CCC2)N(Cc1ccco1)C1CC1`, the Percent Effect in test [1] is 1.06%; in test [2], -5.54%.

On to `Cc1cnn(C2CN(Cc3nc(C(C)(C)C)no3)C2)c1`, for which the figures for the Percent Effect in test [1] and in test [2] were -0.0303% and -32.1%, respectively.

Turning to `Cc1[nH]ncc1C(=O)N1CCCC(c2cc(C(F)(F)F)[nH]n2)C1` (stereo unspecified), the Percent Effect in test [1] stood at 0.845%; in test [2], 24.8%.

With `Cc1cnn(CC2CCCN2CCCc2nc3ccccc3o2)c1` (stereo unspecified), the Percent Effect in test [1] was 1.34%; in test [2] it was -14.6%.

Turning to `COc1ccc2c(c1)OCC(CNC(=O)c1ccc(=O)n(C)c1)C2` (stereo unspecified), the Percent Effect was -0.474% in test [1] and 0.424% in test [2].

Consider `c1ccc(-c2nnc(CNCCn3cccn3)o2)cc1`, for which the Percent Effect is -5.08% in test [1] and 0.764% in test [2].

For the compound `Cc1cc(C2CCCN2C(=O)c2cc3c(s2)CCC3)on1` (stereo unspecified), the figures for the Percent Effect in test [1] and in test [2] were -0.678% and 5.77%, respectively.

As to `CCCc1cc(C(=O)N2CCOC(c3nc(-c4cccs4)no3)C2)no1` (stereo unspecified), the Percent Effect in test [1] is -0.544%; in test [2], -10.2%.

The values are drawn from ChEMBL document CHEMBL3988442, “University of Dundee, Small-Polar-MMV Screening Library” (2021).
